The campaign covered roughly 340,000 compounds. About 1,700 (0.5%) were called active. Inconclusive results (about 2%) are left out. The entries come from a sample that favours actives as a whole. Unmarked numbers belong to inactive results. Rule as the data show it: active = activity change below about -65%; inconclusive = mostly about -30% to -63%; inactive = weaker than that.
tested on: CtBP / adenovirus E1A interaction (AlphaScreen); assay: qHTS Assay for Inhibitors of the CtBP/E1A Interaction; conditions: AlphaScreen GST-E1A/His-CtBP binding, 1536-well; hits give low values
Source text: Carboxyl-terminal binding protein (CtBP) is a co-repressor for many transcription factors. […] Our studies have shown that CtBP is overexpressed in multiple human cancers, including lung, breast, and head and neck cancers. In particular, it is over-expressed in 50% of primary lung cancer and 90% of metastatic lesions. CtBP suppresses epithelial-specific genes as well as genes critical for apoptosis, providing the underlying molecular mechanism for its role in tumorigenesis. […] Based on the above data, we hypothesize that 1) CtBP suppresses the pro-apoptotic and epithelial genes, therefore overexpressed CtBP in human cancer cells increases EMT and cancer survival; 2) decreasing CtBP's function represents a targeted therapy for lung cancer and potentially multiple cancer types. As a co-repressor, CtBP binds to E1A and other transcription factors through a conserved peptide motif to carry out its action. Inhibiting this interaction using small molecules can potentially serve as effective cancer therapeutics.
To this end, we have developed a homogenous AlphaScreen assay targeting the CtBP/E1A interaction. We performed a large scale HTS of the Molecular Libraries Small Molecule Repository (MLSMR) to identify inhibitors of the CtBP/E1A interaction as potential anti-cancer therapeutics. Compounds identified can also be used as chemical probes to better understand the biological functions of CtBP.
NIH Chemical Genomics Center [NCGC]
NIH Molecular Libraries Probe Centers Network [MLPCN]
Assay Submitter (PI): Rui Zhao, University of Colorado Denver
The first step of the 5uL AlphaScreen assay is to dispense assay buffer (50 mM Tris, pH 8.0, 300 mM NaCl, 0.05% BSA, 0.02% Tween 20, 1 mM TCEP) into a Greiner 1536 white solid bottom microtiter plate (789175-F). Five microliters is added to Column 1, 4 uL is added to Column 2 and 3 uL is added to Columns 3 through 48. A 5X protein solution (125 nM GST-E1A protein + 125 nM His-tagged CtBP protein) is mixed and 1 uL is dispensed to Columns 3-48. Using a 1536 pintool, 23 nL of compound is transferred to the assay plate and the plate is incubated with a lid at 37 deg C in the dark for two hours. A solution of 5X AlphaScreen beads is mixed (50 ug/mL Glutathione linked donor beads + Nickel chelated acceptor beads) and 1 uL is dispensed to Columns 2-48. The assay plate is incubated for one hour, with a lid, at 37 deg C in the dark. The plate is read using a Perkin Elmer Envision using an AlphaScreen protocol.
% is scaled to controls: 0 for no effect and ±100 for the full control effect.

Structure (SMILES) | activity change
CCCNC(=O)C1(C)CCN(Cc2csc(-c3ccc(Cl)cc3)n2)C1 (stereo not given) | -2.56%
CC(NC(=O)c1ccco1)C(=O)Nc1nc(-c2ccccn2)cs1 (stereo not given) | -88.4% (active)
Clc1cccc(Cc2c(-c3cccc(Cl)c3)nc3ccc(Cl)cn23)c1 | 0.333%
CN1OC[C@@H]2CN(S(=O)(=O)c3cccc(C(F)(F)F)c3)[C@H](c3ccc(-c4cc5ccccc5o4)cc3)C[C@@H]21 | -21.8%
O=C(COc1ccc(Cl)cc1Cl)N/N=C/c1ccccn1 | -13%
CC(C)(C)OC(=O)NCCCCCNC(=O)c1nc[nH]c1C(=O)NCc1ccccc1 | 4.97%
Cc1ccc(Nc2ncnc3c2cnn3C)c(C)c1 | 3.32%
COc1ccc(NC(=O)C2Cc3c(-c4ccc(Cl)cc4)ccnc3O2)cc1 (stereo not given) | 1.32%
COc1ccc(/C=N\NC(=O)c2sc(N)nc2C)cc1OC | -68.1% (active)
CC(C)C[C@@H](COCc1ccc(Cl)cc1)N1CCN(C(=O)c2ccc(Cl)cc2Cl)CCC1=O | 0%
Cc1cc(=O)oc2c(C)c(OCC(=O)NCCN3CCOCC3)ccc12 | 0.132%
CCc1cc(=O)oc2c(C)c(OCC(=O)NCCN3CCOCC3)ccc12 | -6.07%
O=C(/C=C/c1ccccc1)Oc1coc(CSc2ncccn2)cc1=O | -92.2% (active)
COc1cc(NC(=O)c2cc(-c3ccc(F)cc3OC(C)C)n[nH]2)cc(OC)c1OC | -4.63%
CCCCC(=O)N(C)c1c(CC)nc2c(OCc3ccc(S(C)(=O)=O)cc3)cccn12 | 0.375%
CN(C)S(=O)(=O)c1ccc(Cl)c(NC(=O)COC(=O)CC(NC(N)=O)c2ccc(Cl)cc2)c1 (stereo not given) | -6.53%
COc1cccc(OCc2cc(/C=N/NC(=O)c3nc(Cl)c(Cl)c(N)c3Cl)ccc2OC)c1 | 7.69%
COc1cc(C(=O)CCc2ccc3c(c2)OCO3)cc(OC)c1OC | 2.78%
COc1cccc(CNc2nc(NCc3ccccc3OC)nc3ccsc23)c1 | -7.75%
COc1cc(/C=N/NC(=O)CNC(=O)c2ccncc2)ccc1OC(C)=O | -2.8%
Cc1c(NC(=O)CSc2cccc3cccnc23)c(=O)n(-c2ccccc2)n1C | -87.1% (active)
O=S(=O)(Nc1ccc2nc(-c3ccco3)[nH]c2c1)c1ccccc1 | -18.3%
O=Cc1cn(CCOc2ccc(F)cc2)c2ccccc12 | 0%

Structure (SMILES) | activity change
CC1(C(=O)NCc2ccc3c(c2)OCO3)CCN1C(=O)Cc1cccc2ccccc12 (stereo not given) | -3.05%
NC(=S)NN=Cc1ccc(OC(=O)COc2cc(Cl)c(Cl)cc2Cl)cn1 | -89.3% (active)
CN[C@H]1C[C@H]2c3cc(Oc4ccccc4C)ccc3CCN2C(=O)[C@H]1[C@H](C)O | -12.1%
Cc1cc([N+](=O)[O-])c(N2CCC[C@@H]2C(=O)O)c([N+](=O)[O-])c1 | 4.03%
O=C(CSc1nc2cccc(F)c2c(=O)n1-c1ccccc1)Nc1ccc2c(c1)CCC2 | 8.09%
O=C(NCc1cccnc1)c1cc(C2CCCN(C(=O)CCCc3ccccc3)C2)on1 (stereo not given) | 0.406%
Cc1nc2c(OCc3ccc(Cl)cc3Cl)cccn2c1N(C)CC1CC1 | -25.5%
COc1ccc(C(C)(C)C)cc1NC(=O)CN(C)C1=NS(=O)(=O)c2ccccc21 | 2.94%
Cc1ccc(NC(=O)CSc2nn3c(=O)c(C)nnc3s2)cc1Cl | -85.4% (active)
CC(=NNC(=S)N1CCCCCC1)c1ccccn1 | -89.7% (active)
Cc1ccc(/C=N/NC(=O)CSc2nc3ccccc3o2)cc1 | -93.4% (active)
O=[N+]([O-])c1ccc2nc(-c3ccccn3)[nH]c2c1 | -90.6% (active)
Cc1ccc(S(=O)(=O)N2CCCCC2)cc1NC(=O)CCNC(=O)c1ccccc1Cl | 2%
CCCCNC(=O)C[C@@H]1C[C@@]2(C(=O)OC)CC(C)(C)CC=C2N(Cc2ccco2)C1=O | 2.24%
Cc1ccc(S(=O)(=O)NC2CCCCCC2)cc1 | 10.7%
Cc1c(NC(=O)COC(=O)/C=C/c2cccc(F)c2)c(=O)n(-c2ccccc2)n1C | 0.516%
CC1CCN(C(=O)CSc2nnc(-c3ccco3)n2N)CC1 | 1.76%
O=C1[C@H]2[C@@H](c3ccc(C(F)(F)F)cc3)N[C@]3(CCCN(Cc4ccc(Cl)cc4)C3=O)[C@H]2C(=O)N1Cc1ccccc1 | 5.38%
CCOc1ccc(C(CC(=O)O)NC(=O)Cc2ccccc2)cc1OC (stereo not given) | -13.3%
Cc1cccn2c(=O)c3cc(C(=O)NCCN4CCOCC4)c(=N)n(Cc4cccnc4)c3nc12 | -25.6%
COC(=O)c1ccccc1N=NNc1ccc([N+](=O)[O-])cc1 | -2.76%
CCOc1cccc(/C=N/NC(=S)NCCN2CCOCC2)c1O | -80.7% (active)
COc1ccc(CC(=O)NCC(=O)N/N=C/c2cc(Br)ccc2OC)cc1 | -87.6% (active)

Structure (SMILES) | activity change
COC(=O)[C@@]12C[C@@H](CC(=O)NCc3cccc(C(F)(F)F)c3)C(=O)N(Cc3ccco3)C1=CCC(C)(C)C2 | -3.58%
Oc1ccc(/C=N/Nc2ccc(C(F)(F)F)cn2)cc1O | -14%
CCc1nc2c(OCc3ccc(Cl)cc3Cl)cccn2c1N(C)C(=O)C(C)C | -14.5%
Cc1ccc(C(=O)NNC(=O)c2ccncc2)cc1S(=O)(=O)N1CCCCC1 | -2.42%
CCN(CC)CCOc1ccc2c(c1)C(=NNC(=O)c1ccccn1)c1cc(OCCN(CC)CC)ccc1-2 | -70.2% (active)
COc1ccc(Br)cc1/C=N/Nc1ccc(Cl)c(C(=O)O)c1 | -2.31%
CC(C)Oc1ccc(CN2CCC2(C)C(=O)NCc2ccc(C(F)(F)F)cc2)cc1 (stereo not given) | 0.872%
CCCCc1c(-c2ccc(Br)cc2)ncn1CCc1ccccc1OC | -11.3%
Cc1c2cnn(CC(=O)NCc3ccccn3)c(=O)c2c(C)n1Cc1ccc(Cl)cc1 | -67.4% (active)
COc1cc(OC)c(/C=N/NC(=O)c2ccc([N+](=O)[O-])cc2)cc1Br | -0.151%
Cc1ccc(Cn2c(C)c3cnn(CC(=O)NCc4ccccn4)c(=O)c3c2C)cc1 | -24.7%
Cc1ccccc1S(=O)(=O)NC(=O)C1(C)CCN1C(=O)C1(c2ccc(Cl)cc2)CC1 (stereo not given) | 9.59%
COc1ccc(CC(N)c2csc(NC(=O)Nc3ccc(C(C)C)cc3)n2)cc1 (stereo not given) | -13.2%
CCC(CC)C(C(=O)NC1CCCC1)N1CCN(c2cc(C)nc3ccccc23)CC1 (stereo not given) | 3.39%
CCCS(=O)(=O)NC(=O)C1(C)CCCN(C(=O)c2ccnc(Cl)c2)C1 (stereo not given) | -15.6%
C#Cc1ccc(NC(=O)C2(C)CCN2C(=O)Cc2ccc(-c3ccccc3)cc2)cc1 (stereo not given) | 0.392%
N#CCCN(C(=S)Nc1ccc(Cl)c(Cl)c1)C1CCCCC1 | 0%
CC(=O)NC(c1cccc(F)c1)c1nc(-c2cccc(F)c2)cs1 (stereo not given) | 6.59%
Cc1ccc(C(=O)O)cc1NC(=O)c1ccc(Cn2nc(C)c(Cl)c2C)o1 | 0%
CNC(=O)C1CN(C(=O)c2cccc(S(=O)(=O)N3CCc4ccccc43)c2)c2ccccc2O1 (stereo not given) | -7.74%
CN(C)CCNC(=O)c1ccc(-c2cn3c(-c4ccc(Oc5ccccc5)cc4)cnc3cn2)cc1 | -7.14%
OC[C@@H]1CN(Cc2ccc(-c3ccccc3)cc2)C[C@H](n2cnc3c(NC4CCCC4)ncnc32)O1 | -10.7%
O=C1CC[C@@H](C(=O)N2CSC[C@@H]2C(=O)Nc2ccc(C(F)(F)F)cc2)N1 | 2.94%

Structure (SMILES) | activity change
O=C(COC(=O)COc1cc(Cl)c(Cl)cc1Cl)NC1CC1 | -0.684%
CCOc1cc2ccccc2cc1C(=O)Nc1ccccn1 | -7.02%
Cc1cccc(-n2cnc(C(=O)NNC(=S)Nc3ccccc3)c2)n1 | -91.7% (active)
CCCCC(=O)NC(c1ccc(OC)c(OC)c1)c1ccc2cccnc2c1O (stereo not given) | -94.2% (active)
CCN(CC)C(=O)C1=C(C)N(Cc2ccccc2)C(=O)C(CC(=O)NC(c2ccccc2)c2ccccc2)C1 (stereo not given) | -5.91%
Cc1ccc(S(=O)(=O)N2CCC(=O)N([C@H](COCc3ccccc3)C(C)C)CC2)cc1 | 3.58%
O=C(N/N=C/c1cc([N+](=O)[O-])ccc1O)/C(=C\c1cccs1)NC(=O)c1ccccc1 | -94.1% (active)
CCCCCNC(=O)C1C(=O)Nc2ccccc2C(=O)N1C(C)(C)C (stereo not given) | -0.209%
COc1ccc(C(=O)N2CCCCC2c2cc(C(=O)Nc3ccc(F)c(Cl)c3)no2)cc1 (stereo not given) | -5.81%
COC(=O)c1ccc(NC(=O)CSc2nc(N)c(NC(=O)c3ccc(Br)o3)c(=O)[nH]2)cc1 | -65.1% (active)
CCCCN1C[C@H](c2ccc(Br)cc2)[C@@H](CC(=O)Nc2ccc(Br)cc2)C1=O | -4.21%
O=C1c2ccccc2C(=O)N1CCCc1nc(-c2ccccc2)no1 | 5.59%
NC(c1csc(NC(=O)Nc2cccc(C(F)(F)F)c2)n1)C1CCCCC1 (stereo not given) | -2.68%
OCc1ccc(OCCCOc2cccc3cccnc23)cc1 | -7.66%
CCc1ccc(/C=N/NC(=O)c2nnn(-c3nonc3N)c2CN2CCc3ccccc32)cc1 | -23.8%
COc1cccc(NC(=S)NCc2ccccn2)c1 | -9.96%
Cc1cc([N+](=O)[O-])c(NC2CCCCC2)c([N+](=O)[O-])c1 | -67.5% (active)
COc1ccc(CCn2c(=N)c(C(=O)NCc3ccco3)cc3c(=O)n4cccc(C)c4nc32)cc1 | -81.7% (active)
CCOC(=O)N1CCN(C(=O)CSc2nc(=O)n3cccc(C)c3n2)CC1 | -4.84%
COCCNC(=O)CSc1nc(N)c(NC(=O)c2ccco2)c(=O)[nH]1 | 12.4%
CC(=O)Nc1cccc(-c2cc(NC=O)c3ncc(-c4ccc(F)c(Cl)c4)n3c2)c1 | 6.58%

From PubChem BioAssay AID651724 (National Center for Advancing Translational Sciences (NCATS), 2012)
